The values below come from publication PMC9911399, “Two distinct binding modes provide the RNA-binding protein RbFox with extraordinary sequence specificity”.

Residue numbers refer to the chain shown, from its start. Over roughly 16,000 sequences, “ka relative to ugcaugu” has its median near 0.0091; the highest 2% begin near 0.032. The entries come from a sample that favours the highest values as a whole.

To fix the notation:
B1: AGCAGGG (DNA:RNA)
RNA: GGGAGACCGGAAUUCAGAUUGUCCAGCAGGGUUAAAUCCCGUCGUAGCCACCA
DNA 1: CAATCTGAATTCCGGTCTCCC
DNA 2: TGGTGGCTACGACGGGATT
B2: UGAGGUG (DNA:RNA)
RNA: B1 RNA with A25U, C27A, A28G, G30U
DNA 1: CAATCTGAATTCCGGTCTCCC
DNA 2: TGGTGGCTACGACGGGATT
B3: UCCGUAG (DNA:RNA)
RNA: B1 RNA with A25U, G26C, A28G, G29U, G30A
DNA 1: CAATCTGAATTCCGGTCTCCC
DNA 2: TGGTGGCTACGACGGGATT
B4: UGUAUUG (DNA:RNA)
RNA: B1 RNA with A25U, C27U, G29U, G30U
DNA 1: CAATCTGAATTCCGGTCTCCC
DNA 2: TGGTGGCTACGACGGGATT
B5: UGUAUGC (DNA:RNA)
RNA: B1 RNA with A25U, C27U, G29U, G31C
DNA 1: CAATCTGAATTCCGGTCTCCC
DNA 2: TGGTGGCTACGACGGGATT
B6: CGUAUGC (DNA:RNA)
RNA: B1 RNA with A25C, C27U, G29U, G31C
DNA 1: CAATCTGAATTCCGGTCTCCC
DNA 2: TGGTGGCTACGACGGGATT
B7: UUCUGCU (DNA:RNA)
RNA: B1 RNA with A25U, G26U, A28U, G30C, G31U
DNA 1: CAATCTGAATTCCGGTCTCCC
DNA 2: TGGTGGCTACGACGGGATT
B8: UGUAACC (DNA:RNA)
RNA: B1 RNA with A25U, C27U, G29A, G30C, G31C
DNA 1: CAATCTGAATTCCGGTCTCCC
DNA 2: TGGTGGCTACGACGGGATT
B9: AGGCGUG (DNA:RNA)
RNA: B1 RNA with C27G, A28C, G30U
DNA 1: CAATCTGAATTCCGGTCTCCC
DNA 2: TGGTGGCTACGACGGGATT
B10: ACCCAGU (DNA:RNA)
RNA: B1 RNA with G26C, A28C, G29A, G31U
DNA 1: CAATCTGAATTCCGGTCTCCC
DNA 2: TGGTGGCTACGACGGGATT
B11: AUGUGUG (DNA:RNA)
RNA: B1 RNA with G26U, C27G, A28U, G30U
DNA 1: CAATCTGAATTCCGGTCTCCC
DNA 2: TGGTGGCTACGACGGGATT
B12: GCAUAUG (DNA:RNA)
RNA: B1 RNA with A25G, G26C, C27A, A28U, G29A, G30U
DNA 1: CAATCTGAATTCCGGTCTCCC
DNA 2: TGGTGGCTACGACGGGATT
B13: GCGCAUG (DNA:RNA)
RNA: B1 RNA with A25G, G26C, C27G, A28C, G29A, G30U
DNA 1: CAATCTGAATTCCGGTCTCCC
DNA 2: TGGTGGCTACGACGGGATT
B14: GCGCGCA (DNA:RNA)
RNA: B1 RNA with A25G, G26C, C27G, A28C, G30C, G31A
DNA 1: CAATCTGAATTCCGGTCTCCC
DNA 2: TGGTGGCTACGACGGGATT
B15: GCAUGUG (DNA:RNA)
RNA: B1 RNA with A25G, G26C, C27A, A28U, G30U
DNA 1: CAATCTGAATTCCGGTCTCCC
DNA 2: TGGTGGCTACGACGGGATT
B16: GCACAUG (DNA:RNA)
RNA: B1 RNA with A25G, G26C, C27A, A28C, G29A, G30U
DNA 1: CAATCTGAATTCCGGTCTCCC
DNA 2: TGGTGGCTACGACGGGATT
B17: GCGCAUC (DNA:RNA)
RNA: GGGAGACCGGAAUUCAGAUUGUCCGCGCAUCUUAAAUCCCGUCGUAGCCACCA
DNA 1: CAATCTGAATTCCGGTCTCCC
DNA 2: TGGTGGCTACGACGGGATT
B18: GUCCGUC (DNA:RNA)
RNA: B17 RNA with C26U, G27C, A29G
DNA 1: CAATCTGAATTCCGGTCTCCC
DNA 2: TGGTGGCTACGACGGGATT
B19: GCAUGUC (DNA:RNA)
RNA: B17 RNA with G27A, C28U, A29G
DNA 1: CAATCTGAATTCCGGTCTCCC
DNA 2: TGGTGGCTACGACGGGATT
B20: CAAUGUA (DNA:RNA)
RNA: B1 RNA with A25C, G26A, C27A, A28U, G30U, G31A
DNA 1: CAATCTGAATTCCGGTCTCCC
DNA 2: TGGTGGCTACGACGGGATT

This assay concerns the target T1, RBFOX1 RRM (Homo sapiens, UniProt Q9NWB1 109-208).
T1 sequence: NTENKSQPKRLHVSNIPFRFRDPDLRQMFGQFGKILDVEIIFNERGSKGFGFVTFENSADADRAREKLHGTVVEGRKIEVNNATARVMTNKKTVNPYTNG
Nature of the assay: EMSA; HiTS-Eq, 1 nM pool, 10 min; buffer printed only for the single-RNA assays: 10 mM Tris pH 7.5, 150 mM NaCl, 3.4 mM EDTA, 0.001% NP-40, 30 C. Particulars: tags: His6 N-terminal (pET28a); label: 5' 32P. In short, it runs like this: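 These values rest on relative association constants, computed from read-count changes of each RNA species versus the control reaction and normalised to the cognate motif. Reads came from free RNA recovered by 8% native PAGE after purified RbFox RRM (wild type or mutant) at increasing concentrations was equilibrated for 10 min in 50 µL with 1 nM of a 5′-radiolabelled pool with 7 randomized nucleotides and DNA-annealed flanks.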
A general note: Mobility shift assays separate free from complexed probe on a gel.
As to B1, the binding signal was 0.0126 KA relative to UGCAUGU.
The result for B2 reads 0.0201 KA relative to UGCAUGU.
Under B3 stands 0.00757 KA relative to UGCAUGU.
The result for B4 reads 0.0262 KA relative to UGCAUGU.
In the case of B5, the binding signal is 0.0374 KA relative to UGCAUGU.
Under B6 stands 0.014 KA relative to UGCAUGU; under B7, 0.0203 KA relative to UGCAUGU.
Under B8 stands 0.00753 KA relative to UGCAUGU; under B9, 0.0157 KA relative to UGCAUGU; under B10, 0.00233 KA relative to UGCAUGU.
Under B11 stands 0.0208 KA relative to UGCAUGU; under B12, 0.00982 KA relative to UGCAUGU.
Regarding B13, the binding signal is 0.843 KA relative to UGCAUGU.
Under B14 stands 0.0238 KA relative to UGCAUGU; under B15, 0.8 KA relative to UGCAUGU.
Under B16 stands 0.0141 KA relative to UGCAUGU.
The result for B17 reads 0.0246 KA relative to UGCAUGU.
On to B18, for which the binding signal is 0.0149 KA relative to UGCAUGU.
As to B19, the binding signal was 0.689 KA relative to UGCAUGU.
The result for B20 reads 0.00174 KA relative to UGCAUGU.
